# Data from PubChem BioAssay AID435006 (Sanford-Burnham Center for Chemical Genomics, 2010).
# Screen size: about 1,300 compounds; about 1,100 (85%) were called active. So high a share suggests a set chosen from earlier hits. Not all results are given here. Values without a mark were called inactive. No stated cut-off is given here; in the data, active means inhibition above about 48%; inactive means the rest.
# Assay: yeast-expressed human NALP3 blockade – luminescence, single concentration, confirmation (AID 435006)
# Settings: yeast expressing human NALP3, luminescence; at 10 µM; active compounds read high
row,Compound,inhibition
1,COc1ccc(OCc2nnc3n2N=C(c2ccccc2)C(CC(=O)O)S3)cc1 (centres undefined),16.8%
2,Cn1c(=NC(=O)c2ccco2)sc2cccc(F)c21,60.5% (active)
3,O=C(CSc1ccc(-c2ccc(-n3cccn3)cc2)nn1)Nc1ccc([N+](=O)[O-])cc1,41%
4,CCc1cc(C(=O)Nc2nnc(C3CC3)s2)sc1C,60.8% (active)
5,CC(=O)[C@@]12O[C@@H]1C[C@H]1[C@@H]3CC[C@H]4C[C@@H](O)CC[C@]4(C)[C@H]3CC[C@@]12C,71.5% (active)
6,Cc1cc(C(=O)COc2ccc(Br)cc2F)c(C)n1C1CC1,54.5% (active)
7,CC(=NCc1ccc2c(c1)OCO2)C1=C(O)c2ccccc2C1=O,67.5% (active)
8,O=C1CSC(=S)N1c1ccc(O)cc1,83.8% (active)
9,Cc1ccc(CSc2nsc(C)c2C#N)cc1,56.3% (active)
10,CCN(CC)c1ccc(/C=N/Nc2nc(C)cc(C)n2)c(O)c1,40.4%
11,CCCNc1ncnc2sc(C)c(C)c12,60.5% (active)
12,CCCc1nc2c(c(=O)c3ccccc3n2C)c(=O)n1C1CCCCCC1,30.2%
13,Cc1cc(C)nc(NC(=O)Nc2ccccc2C(F)(F)F)n1,68.8% (active)
14,Oc1c(Cl)cc(Cl)c(Cl)c1Cc1c(O)c(Cl)cc(Cl)c1Cl,99% (active)
15,Cc1ccc(OCc2nc(C#N)c(N3CCCC3)o2)cc1,48.9% (active)
16,COc1ccccc1C(=O)Nc1ccc(NC(=O)c2ccco2)c(C)c1,60.8% (active)
17,O=C(Nc1ccccc1Cl)/C(Cl)=C(\Cl)S(=O)c1ccccc1 (centres undefined),64.3% (active)
18,Oc1ccc(Br)cc1/C=N/Nc1ccccn1,66.3% (active)
19,O=C(COc1ccccc1F)Nc1nc(-c2ccccn2)cs1,55.5% (active)
20,O=C(CSc1ncnc2c1oc1ccccc12)NC1CCCC1,67.6% (active)
21,O=[N+]([O-])/C=C/c1ccc2c(ccn2Cc2ccccc2)c1,78.7% (active)
22,CC(C)n1c(COc2ccccc2)nc2ccccc21,70% (active)
23,CCCN(CC1CC1)C(=S)NC(=O)c1ccccc1Br,47.1% (active)
24,Cc1cccc(NC(=S)NC(=O)c2ccc(Br)o2)c1,63.5% (active)
25,O=C(CCCN1C(=O)/C(=C\c2ccco2)SC1=S)Nc1cccc2ccccc12,52.9% (active)
26,COc1ccccc1OCc1nc2ccccc2s1,47.1% (active)
27,CC1CC2=C(CC1/C=N/NC(N)=S)C(C)(C)CCC2 (centres undefined),-1.3%
28,COCCCNC(=O)/C=C/c1ccc(OCc2c(F)cccc2Cl)cc1,27.1%
29,Cc1ccnc(Nc2nc3ccccc3s2)n1,73% (active)
